Experiment [1] deals with T1, Ephrin type-A receptor 3 (Homo sapiens) (UniProt P29320).
T1 sequence (whole entry): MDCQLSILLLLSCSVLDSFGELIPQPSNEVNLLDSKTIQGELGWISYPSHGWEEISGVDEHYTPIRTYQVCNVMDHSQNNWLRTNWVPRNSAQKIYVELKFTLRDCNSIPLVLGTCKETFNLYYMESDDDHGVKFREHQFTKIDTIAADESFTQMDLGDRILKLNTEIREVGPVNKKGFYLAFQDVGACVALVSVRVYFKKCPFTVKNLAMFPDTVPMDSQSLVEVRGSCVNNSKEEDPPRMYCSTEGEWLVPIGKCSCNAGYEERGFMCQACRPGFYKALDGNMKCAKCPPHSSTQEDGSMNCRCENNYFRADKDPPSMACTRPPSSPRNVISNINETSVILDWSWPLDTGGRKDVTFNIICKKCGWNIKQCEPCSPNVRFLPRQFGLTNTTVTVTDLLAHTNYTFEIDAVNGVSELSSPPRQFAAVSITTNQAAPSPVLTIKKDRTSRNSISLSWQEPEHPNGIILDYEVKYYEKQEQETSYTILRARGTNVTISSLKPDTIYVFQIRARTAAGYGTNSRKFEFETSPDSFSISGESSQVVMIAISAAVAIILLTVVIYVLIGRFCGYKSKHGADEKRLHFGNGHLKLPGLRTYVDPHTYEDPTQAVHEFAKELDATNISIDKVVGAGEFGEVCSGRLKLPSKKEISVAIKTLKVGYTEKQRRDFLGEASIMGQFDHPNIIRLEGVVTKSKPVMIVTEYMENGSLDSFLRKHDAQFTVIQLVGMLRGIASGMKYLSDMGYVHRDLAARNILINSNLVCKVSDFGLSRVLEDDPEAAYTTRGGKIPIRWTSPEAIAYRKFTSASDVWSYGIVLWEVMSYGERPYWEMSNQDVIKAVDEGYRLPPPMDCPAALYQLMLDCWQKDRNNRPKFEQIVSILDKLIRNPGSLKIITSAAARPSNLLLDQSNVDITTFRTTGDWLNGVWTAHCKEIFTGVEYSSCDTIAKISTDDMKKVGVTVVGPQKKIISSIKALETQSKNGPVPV
Conditions: at 10 µM; call rule not given here.

The target of experiment [2] is T2, Ephrin type-A receptor 8 (Homo sapiens) (UniProt P29322).
T2 sequence (whole entry): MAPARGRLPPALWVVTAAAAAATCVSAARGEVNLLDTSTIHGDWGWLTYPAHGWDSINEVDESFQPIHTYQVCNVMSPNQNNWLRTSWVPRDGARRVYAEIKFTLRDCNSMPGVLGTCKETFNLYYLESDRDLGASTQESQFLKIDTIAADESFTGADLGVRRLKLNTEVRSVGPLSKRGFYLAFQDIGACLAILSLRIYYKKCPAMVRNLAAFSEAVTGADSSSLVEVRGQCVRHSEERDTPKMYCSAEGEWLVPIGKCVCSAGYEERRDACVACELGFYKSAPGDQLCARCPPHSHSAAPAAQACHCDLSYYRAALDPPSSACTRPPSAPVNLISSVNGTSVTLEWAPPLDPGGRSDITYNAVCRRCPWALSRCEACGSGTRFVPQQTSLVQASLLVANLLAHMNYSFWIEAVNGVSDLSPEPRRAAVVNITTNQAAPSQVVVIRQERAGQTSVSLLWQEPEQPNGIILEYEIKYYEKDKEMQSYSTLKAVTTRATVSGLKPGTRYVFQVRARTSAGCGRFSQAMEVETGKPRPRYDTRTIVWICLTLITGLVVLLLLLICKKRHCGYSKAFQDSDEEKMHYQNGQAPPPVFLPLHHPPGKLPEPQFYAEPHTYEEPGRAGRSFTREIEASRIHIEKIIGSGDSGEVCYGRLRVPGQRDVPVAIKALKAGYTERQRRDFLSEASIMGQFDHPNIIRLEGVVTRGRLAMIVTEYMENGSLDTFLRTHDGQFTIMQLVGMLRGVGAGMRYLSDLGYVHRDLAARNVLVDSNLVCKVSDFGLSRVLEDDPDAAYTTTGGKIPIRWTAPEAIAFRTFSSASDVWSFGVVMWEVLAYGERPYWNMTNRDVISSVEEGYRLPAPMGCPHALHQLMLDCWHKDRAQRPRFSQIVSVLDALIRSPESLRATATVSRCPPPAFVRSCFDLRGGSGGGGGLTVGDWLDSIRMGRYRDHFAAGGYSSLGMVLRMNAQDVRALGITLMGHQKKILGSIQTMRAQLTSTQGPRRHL
Conditions: at 1 µM.

The target of experiment [3] is T2, Ephrin type-A receptor 8 (Homo sapiens). Conditions: at 10 µM.
The target of experiment [4] is T3, Ephrin type-B receptor 1 (Homo sapiens) (UniProt P54762).
T3 sequence (whole entry): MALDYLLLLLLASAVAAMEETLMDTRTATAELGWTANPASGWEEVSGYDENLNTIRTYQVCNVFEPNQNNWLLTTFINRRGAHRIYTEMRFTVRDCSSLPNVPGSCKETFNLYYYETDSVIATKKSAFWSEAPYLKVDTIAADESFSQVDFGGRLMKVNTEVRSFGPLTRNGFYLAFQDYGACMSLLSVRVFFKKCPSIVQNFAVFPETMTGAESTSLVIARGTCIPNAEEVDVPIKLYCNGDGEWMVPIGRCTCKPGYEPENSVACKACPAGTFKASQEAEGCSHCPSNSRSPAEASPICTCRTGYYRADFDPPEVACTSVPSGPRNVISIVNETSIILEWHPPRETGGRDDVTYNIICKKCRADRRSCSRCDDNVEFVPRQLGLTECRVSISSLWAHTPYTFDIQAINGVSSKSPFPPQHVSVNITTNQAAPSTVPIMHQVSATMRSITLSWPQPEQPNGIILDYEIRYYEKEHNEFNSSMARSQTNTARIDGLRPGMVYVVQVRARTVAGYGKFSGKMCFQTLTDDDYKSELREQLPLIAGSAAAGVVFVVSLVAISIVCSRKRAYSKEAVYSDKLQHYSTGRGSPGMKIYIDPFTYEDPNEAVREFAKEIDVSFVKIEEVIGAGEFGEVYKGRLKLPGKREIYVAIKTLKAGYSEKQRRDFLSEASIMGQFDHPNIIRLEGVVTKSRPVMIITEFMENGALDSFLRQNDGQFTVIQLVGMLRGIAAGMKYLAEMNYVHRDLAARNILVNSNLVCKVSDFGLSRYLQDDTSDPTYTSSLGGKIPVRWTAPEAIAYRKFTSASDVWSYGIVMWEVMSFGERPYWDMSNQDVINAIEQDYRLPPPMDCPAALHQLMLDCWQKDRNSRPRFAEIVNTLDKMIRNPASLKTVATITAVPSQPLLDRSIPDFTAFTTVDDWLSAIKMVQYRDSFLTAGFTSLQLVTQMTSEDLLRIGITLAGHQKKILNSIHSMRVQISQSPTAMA
Conditions: at 10 µM.

Experiment [5] has as its target Focal adhesion kinase 1 (Homo sapiens) (UniProt Q05397). Conditions: at 1 µM.
The target of experiment [6] is Ephrin type-A receptor 4 (Homo sapiens) (UniProt P54764). Conditions: at 1 µM.
For experiment [7] the target is unchanged. Conditions: at 10 µM.
In experiment [8] the target is T4, Ephrin type-B receptor 2 (Homo sapiens) (UniProt P29323).
T4 sequence (whole entry): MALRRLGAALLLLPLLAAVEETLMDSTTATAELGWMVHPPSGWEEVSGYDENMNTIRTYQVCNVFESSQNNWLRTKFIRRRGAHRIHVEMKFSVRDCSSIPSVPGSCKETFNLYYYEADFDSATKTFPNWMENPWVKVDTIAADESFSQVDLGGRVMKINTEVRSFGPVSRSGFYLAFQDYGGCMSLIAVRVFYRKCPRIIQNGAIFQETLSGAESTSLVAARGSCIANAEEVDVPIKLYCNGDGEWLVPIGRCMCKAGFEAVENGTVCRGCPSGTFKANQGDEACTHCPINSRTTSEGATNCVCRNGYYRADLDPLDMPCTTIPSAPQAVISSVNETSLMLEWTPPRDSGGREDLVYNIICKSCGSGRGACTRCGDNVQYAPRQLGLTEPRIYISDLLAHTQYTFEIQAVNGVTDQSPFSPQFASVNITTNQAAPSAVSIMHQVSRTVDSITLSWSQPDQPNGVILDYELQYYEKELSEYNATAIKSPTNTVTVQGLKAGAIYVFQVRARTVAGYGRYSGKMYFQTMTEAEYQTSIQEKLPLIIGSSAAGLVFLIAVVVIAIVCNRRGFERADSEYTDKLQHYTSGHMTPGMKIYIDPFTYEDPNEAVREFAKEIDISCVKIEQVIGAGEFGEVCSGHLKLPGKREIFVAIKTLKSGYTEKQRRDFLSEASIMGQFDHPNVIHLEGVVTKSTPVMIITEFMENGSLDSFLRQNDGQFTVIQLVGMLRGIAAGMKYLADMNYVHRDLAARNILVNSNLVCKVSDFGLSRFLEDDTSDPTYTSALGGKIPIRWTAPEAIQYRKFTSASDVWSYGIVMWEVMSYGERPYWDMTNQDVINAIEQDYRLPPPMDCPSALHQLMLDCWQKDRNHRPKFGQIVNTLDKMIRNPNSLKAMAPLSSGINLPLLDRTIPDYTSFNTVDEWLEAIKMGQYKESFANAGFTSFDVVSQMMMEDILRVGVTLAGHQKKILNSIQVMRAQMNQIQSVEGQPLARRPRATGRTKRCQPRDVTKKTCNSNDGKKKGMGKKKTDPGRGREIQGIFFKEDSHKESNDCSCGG
The following applies: at 1 µM.

Experiment [9] deals with T4, Ephrin type-B receptor 2 (Homo sapiens). The following applies: at 10 µM.
Experiment [10] deals with T5, Ephrin type-B receptor 3 (Homo sapiens) (UniProt P54753).
T5 sequence (whole entry): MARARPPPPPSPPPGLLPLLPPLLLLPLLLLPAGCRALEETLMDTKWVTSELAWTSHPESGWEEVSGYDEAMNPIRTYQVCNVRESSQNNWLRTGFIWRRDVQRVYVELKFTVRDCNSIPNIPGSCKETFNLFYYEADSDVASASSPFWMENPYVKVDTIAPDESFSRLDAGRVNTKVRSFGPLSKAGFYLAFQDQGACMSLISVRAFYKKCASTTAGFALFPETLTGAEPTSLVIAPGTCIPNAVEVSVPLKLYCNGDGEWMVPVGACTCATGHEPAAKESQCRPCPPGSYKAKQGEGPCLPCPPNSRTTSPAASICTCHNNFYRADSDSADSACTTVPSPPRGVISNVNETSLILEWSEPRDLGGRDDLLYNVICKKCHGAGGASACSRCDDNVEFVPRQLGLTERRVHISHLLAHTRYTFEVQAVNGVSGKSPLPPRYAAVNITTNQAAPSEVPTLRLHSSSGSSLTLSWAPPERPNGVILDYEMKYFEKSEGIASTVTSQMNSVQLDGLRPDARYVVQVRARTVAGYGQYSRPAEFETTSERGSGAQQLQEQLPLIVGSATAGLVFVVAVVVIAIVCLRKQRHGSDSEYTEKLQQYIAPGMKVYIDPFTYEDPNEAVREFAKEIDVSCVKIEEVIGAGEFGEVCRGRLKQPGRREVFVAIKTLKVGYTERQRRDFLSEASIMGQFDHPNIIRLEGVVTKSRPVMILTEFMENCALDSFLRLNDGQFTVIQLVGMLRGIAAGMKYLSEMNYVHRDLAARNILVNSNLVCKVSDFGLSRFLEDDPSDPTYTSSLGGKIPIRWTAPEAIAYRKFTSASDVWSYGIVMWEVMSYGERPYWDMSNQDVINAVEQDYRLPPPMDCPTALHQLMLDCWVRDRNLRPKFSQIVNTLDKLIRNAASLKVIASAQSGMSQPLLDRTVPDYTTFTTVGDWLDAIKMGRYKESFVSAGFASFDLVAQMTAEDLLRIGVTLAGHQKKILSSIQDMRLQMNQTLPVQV
The following applies: at 1 µM.

Experiment [11] concerns the target T5, Ephrin type-B receptor 3 (Homo sapiens). The following applies: at 10 µM.
Experiment [12] concerns the target Ephrin type-A receptor 5 (Homo sapiens) (UniProt P54756). Conditions: at 1 µM.
For experiment [13] the target is unchanged. The following applies: at 10 µM.
The target in experiment [14] is T6, Ephrin type-B receptor 4 (Homo sapiens) (UniProt P54760).
T6 sequence (whole entry): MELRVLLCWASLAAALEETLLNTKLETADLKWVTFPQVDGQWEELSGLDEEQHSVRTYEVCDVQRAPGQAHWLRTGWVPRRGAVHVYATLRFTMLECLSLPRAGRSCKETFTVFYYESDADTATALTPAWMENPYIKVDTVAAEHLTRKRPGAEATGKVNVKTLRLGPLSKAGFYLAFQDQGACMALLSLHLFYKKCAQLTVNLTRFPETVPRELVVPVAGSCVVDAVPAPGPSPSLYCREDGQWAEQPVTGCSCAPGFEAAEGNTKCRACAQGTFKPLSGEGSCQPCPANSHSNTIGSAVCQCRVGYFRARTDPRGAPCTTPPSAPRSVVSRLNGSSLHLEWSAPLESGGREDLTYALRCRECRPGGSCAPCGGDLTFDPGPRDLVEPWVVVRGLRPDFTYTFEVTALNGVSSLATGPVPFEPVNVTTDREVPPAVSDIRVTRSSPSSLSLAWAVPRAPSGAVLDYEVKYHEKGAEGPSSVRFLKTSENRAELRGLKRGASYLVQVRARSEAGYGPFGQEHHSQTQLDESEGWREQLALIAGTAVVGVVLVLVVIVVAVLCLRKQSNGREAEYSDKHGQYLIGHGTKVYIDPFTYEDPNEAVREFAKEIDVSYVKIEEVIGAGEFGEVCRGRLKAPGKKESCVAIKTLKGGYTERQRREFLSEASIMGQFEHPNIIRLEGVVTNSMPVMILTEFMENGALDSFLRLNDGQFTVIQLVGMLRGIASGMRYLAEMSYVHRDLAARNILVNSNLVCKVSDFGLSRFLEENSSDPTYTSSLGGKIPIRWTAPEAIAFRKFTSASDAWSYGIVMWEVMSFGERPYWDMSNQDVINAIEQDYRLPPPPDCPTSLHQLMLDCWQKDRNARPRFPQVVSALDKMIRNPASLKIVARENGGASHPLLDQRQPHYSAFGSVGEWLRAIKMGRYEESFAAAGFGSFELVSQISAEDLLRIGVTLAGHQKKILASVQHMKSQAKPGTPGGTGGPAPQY
The following applies: at 1 µM.

The target in experiment [15] is T6, Ephrin type-B receptor 4 (Homo sapiens). The following applies: at 10 µM.
The target of experiment [16] is Receptor tyrosine-protein kinase erbB-4 (Homo sapiens) (UniProt Q15303). Conditions: at 10 µM.
Chain of Receptor tyrosine-protein kinase erbB-4 (Homo sapiens) (Q15303 whole entry): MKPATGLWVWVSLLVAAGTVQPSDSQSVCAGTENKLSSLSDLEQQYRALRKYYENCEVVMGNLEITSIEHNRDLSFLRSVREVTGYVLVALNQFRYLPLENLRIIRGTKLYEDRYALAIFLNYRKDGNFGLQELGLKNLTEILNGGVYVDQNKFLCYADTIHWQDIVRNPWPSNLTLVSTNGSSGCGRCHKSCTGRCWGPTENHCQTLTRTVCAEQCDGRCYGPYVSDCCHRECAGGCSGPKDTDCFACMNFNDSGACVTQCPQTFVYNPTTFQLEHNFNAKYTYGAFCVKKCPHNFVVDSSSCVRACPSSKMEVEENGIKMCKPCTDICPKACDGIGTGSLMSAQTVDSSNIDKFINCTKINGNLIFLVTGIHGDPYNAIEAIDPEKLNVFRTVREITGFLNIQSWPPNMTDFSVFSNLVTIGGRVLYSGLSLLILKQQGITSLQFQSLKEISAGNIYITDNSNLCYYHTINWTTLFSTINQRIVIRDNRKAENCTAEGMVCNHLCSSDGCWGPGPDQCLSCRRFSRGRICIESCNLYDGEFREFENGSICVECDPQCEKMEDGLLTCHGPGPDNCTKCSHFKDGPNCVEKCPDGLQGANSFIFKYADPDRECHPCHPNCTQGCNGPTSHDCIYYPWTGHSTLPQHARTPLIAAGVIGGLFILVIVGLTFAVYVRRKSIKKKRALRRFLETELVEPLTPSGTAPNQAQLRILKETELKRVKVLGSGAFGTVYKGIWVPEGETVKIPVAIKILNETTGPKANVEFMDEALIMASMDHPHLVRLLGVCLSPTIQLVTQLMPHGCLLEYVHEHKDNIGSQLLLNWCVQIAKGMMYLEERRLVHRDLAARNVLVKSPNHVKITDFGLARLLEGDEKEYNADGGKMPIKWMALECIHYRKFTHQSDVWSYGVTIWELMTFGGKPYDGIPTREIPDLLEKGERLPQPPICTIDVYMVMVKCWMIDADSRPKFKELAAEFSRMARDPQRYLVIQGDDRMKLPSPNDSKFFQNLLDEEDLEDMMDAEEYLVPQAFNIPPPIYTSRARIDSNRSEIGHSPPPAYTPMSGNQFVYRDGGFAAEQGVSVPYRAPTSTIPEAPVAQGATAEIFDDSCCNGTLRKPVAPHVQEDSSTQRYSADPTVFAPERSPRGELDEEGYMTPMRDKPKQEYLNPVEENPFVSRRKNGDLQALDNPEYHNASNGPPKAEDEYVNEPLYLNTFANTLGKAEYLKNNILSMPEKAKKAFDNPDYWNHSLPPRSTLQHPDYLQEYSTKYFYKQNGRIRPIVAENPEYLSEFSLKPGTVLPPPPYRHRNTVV

Chain of Ephrin type-A receptor 4 (Homo sapiens) (P54764 whole entry): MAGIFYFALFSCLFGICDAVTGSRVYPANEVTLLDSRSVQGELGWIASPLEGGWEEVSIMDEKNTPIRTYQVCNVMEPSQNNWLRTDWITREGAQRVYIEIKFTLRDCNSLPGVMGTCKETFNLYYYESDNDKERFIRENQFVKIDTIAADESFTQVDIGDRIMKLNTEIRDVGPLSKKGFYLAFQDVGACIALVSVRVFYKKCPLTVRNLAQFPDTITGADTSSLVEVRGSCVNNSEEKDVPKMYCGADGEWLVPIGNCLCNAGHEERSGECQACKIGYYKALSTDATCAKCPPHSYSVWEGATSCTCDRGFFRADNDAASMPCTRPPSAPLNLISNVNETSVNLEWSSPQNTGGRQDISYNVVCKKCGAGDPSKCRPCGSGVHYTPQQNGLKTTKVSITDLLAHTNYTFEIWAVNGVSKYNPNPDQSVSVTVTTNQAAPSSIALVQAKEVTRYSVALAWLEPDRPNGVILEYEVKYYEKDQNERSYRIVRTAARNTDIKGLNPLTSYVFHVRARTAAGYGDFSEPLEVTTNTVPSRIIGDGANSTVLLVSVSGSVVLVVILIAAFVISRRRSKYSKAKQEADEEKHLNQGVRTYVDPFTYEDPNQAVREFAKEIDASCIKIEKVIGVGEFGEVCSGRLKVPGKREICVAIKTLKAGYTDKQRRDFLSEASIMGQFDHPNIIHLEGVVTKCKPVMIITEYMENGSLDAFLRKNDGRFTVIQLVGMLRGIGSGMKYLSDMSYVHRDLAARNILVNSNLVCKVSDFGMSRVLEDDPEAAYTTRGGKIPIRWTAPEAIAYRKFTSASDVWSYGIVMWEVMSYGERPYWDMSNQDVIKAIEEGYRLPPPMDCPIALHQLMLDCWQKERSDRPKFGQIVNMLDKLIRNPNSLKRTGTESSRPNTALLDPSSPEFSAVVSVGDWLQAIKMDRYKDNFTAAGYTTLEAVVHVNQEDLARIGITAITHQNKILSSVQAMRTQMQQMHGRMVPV
Chain of Ephrin type-A receptor 5 (Homo sapiens) (P54756 whole entry): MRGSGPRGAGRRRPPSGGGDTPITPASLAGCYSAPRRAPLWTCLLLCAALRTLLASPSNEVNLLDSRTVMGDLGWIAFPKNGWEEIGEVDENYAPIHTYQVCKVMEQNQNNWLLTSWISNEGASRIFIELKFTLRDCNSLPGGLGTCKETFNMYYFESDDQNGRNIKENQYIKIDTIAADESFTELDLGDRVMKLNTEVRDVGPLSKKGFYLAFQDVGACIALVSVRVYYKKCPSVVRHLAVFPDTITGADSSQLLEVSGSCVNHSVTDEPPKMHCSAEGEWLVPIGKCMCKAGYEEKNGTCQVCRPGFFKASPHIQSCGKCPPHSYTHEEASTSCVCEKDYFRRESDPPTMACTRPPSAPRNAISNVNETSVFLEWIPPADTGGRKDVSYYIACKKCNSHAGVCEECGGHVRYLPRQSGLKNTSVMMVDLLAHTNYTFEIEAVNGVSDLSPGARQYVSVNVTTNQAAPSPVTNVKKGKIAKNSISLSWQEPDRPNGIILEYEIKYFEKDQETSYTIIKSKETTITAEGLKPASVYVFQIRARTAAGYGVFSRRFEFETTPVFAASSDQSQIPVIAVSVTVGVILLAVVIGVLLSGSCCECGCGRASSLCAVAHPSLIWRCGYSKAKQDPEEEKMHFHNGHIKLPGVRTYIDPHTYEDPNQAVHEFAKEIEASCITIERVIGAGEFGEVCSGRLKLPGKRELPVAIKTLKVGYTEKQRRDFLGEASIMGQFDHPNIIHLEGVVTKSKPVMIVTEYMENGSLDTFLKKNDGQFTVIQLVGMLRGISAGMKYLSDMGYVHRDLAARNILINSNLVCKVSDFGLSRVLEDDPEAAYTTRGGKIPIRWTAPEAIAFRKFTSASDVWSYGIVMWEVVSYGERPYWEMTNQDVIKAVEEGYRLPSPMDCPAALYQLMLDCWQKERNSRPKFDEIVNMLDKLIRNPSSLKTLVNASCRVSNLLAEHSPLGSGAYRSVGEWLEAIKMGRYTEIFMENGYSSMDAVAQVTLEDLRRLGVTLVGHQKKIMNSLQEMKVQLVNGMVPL
Chain of Focal adhesion kinase 1 (Homo sapiens) (Q05397 2-1052 limits assumed): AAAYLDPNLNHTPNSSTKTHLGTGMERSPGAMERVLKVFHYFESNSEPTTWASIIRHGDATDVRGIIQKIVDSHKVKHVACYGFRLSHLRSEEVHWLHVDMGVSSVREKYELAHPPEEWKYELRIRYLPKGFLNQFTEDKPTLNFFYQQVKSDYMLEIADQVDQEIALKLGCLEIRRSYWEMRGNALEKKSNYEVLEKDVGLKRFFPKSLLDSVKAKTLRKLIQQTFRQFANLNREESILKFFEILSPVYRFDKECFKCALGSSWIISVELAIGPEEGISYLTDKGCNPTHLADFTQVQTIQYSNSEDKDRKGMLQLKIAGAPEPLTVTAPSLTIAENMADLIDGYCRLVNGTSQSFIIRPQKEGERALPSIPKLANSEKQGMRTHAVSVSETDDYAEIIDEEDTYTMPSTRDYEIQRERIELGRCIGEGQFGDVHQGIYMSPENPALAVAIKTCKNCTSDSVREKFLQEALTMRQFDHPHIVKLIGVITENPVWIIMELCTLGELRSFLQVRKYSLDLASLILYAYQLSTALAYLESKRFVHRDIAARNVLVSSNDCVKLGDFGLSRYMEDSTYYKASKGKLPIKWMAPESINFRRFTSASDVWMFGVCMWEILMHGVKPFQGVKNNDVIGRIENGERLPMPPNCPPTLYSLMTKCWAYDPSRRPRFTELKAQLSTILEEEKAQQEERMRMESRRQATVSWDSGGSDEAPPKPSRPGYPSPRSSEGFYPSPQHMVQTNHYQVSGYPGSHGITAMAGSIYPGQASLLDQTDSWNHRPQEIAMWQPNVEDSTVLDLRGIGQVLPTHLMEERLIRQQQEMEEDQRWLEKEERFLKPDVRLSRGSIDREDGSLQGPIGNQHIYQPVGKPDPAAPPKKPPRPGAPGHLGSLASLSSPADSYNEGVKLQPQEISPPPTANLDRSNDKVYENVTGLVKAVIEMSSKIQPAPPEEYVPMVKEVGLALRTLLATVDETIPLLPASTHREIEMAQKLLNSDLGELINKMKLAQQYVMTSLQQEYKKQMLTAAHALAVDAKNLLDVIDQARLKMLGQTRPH

As to `CC(C)(C)c1nc2c3ccc(F)cc3c3c(=O)[nH]ccc3c2[nH]1`, the residual activity in experiment [1] is 72%; in experiment [2], 103%; in experiment [3], 103%; in experiment [4], 99%; in [5] it was 51%.

Take `O=C1Cc2c([nH]c3ccc([N+](=O)[O-])cc23)-c2ccccc2N1`: the residual activity in experiment [6] is 105%; in [7] it was 105%; in [4], 81%; in experiment [8], 106%; in experiment [9], 107%; in [10], 124% (inactive). In addition, the residual activity in experiment [11] turned out to be 113%.

On to `Nc1nccc(-c2c(-c3ccc(F)cc3)ncn2C2CCNCC2)n1`, for which the residual activity came out at 71% in experiment [7]; 113% in experiment [12]; 72% in experiment [13]; 60% in [3]; 77% in experiment [14]; 18% in experiment [15]. Further, the residual activity in [16] is 66%.

What is called residual activity is the signal under treatment as a percentage of the control signal.
